# Most compounds without a hit are left out; they make up all but 11% or so of the library.
# RORgamma inh: inhibitors of mouse ROR gamma transcriptional activity. P51450. Potency, µM (doses to about 53.6 µM), for the others: top-dose activity change, negative = inhibition, most hits filed as inhibitors. 5.4% of 310,000 active. AID 2551. Drosophila S2 Gal4-RORgamma UAS-luciferase reporter, 20 h; also: potency is read from the fitted curve at half-maximal effect; % is scaled to controls: 0 for no effect and ±100 for the full control effect; nearly all actives have a fitted effect of over 60% in size
# Target sequence (P51450 whole entry, looked up, the tested form may be a part): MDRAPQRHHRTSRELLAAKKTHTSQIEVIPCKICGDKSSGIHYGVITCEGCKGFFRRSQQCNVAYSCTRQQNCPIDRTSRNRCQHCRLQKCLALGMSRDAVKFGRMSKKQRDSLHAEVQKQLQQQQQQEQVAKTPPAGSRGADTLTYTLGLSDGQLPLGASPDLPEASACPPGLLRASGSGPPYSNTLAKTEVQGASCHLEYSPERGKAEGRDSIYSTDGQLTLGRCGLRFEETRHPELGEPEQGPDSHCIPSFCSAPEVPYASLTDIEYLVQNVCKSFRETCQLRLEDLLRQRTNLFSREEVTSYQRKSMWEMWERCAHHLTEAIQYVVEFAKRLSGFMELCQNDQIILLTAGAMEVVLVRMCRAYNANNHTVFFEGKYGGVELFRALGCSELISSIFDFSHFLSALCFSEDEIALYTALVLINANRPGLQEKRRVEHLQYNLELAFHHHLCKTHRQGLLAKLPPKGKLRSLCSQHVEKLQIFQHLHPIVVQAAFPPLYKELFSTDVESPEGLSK
#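 ROR gamma transcriptional activity was tracked as Gal4-UAS luciferase output in stably transfected Drosophila Schneider cells, with compound added 1 hr before 700 uM copper sulfate induction and a 20 hr ambient-temperature incubation.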
# IL-1B inflam inh: inflammasome signaling inhibition, IL-1 beta readout | THP-1 LPS/ATP IL-1B secretion, AlphaLISA, 16 h; hits give low values | activity change, % at 57.5 µM | 4.7% of 360,000 active | AID 743279; in the data active = activity change below about -50%; inconclusive = mostly about -30% to -49%; also: % is scaled to controls: 0 for no effect and ±100 for the full control effect
#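 THP-1 cells pretreated 1 hr with compounds (up to 57.5 uM final), then stimulated with LPS (250 ng/mL final) plus ATP (1.25 mM final); secreted IL-1B measured by AlphaLISA after 16 hr, decreased signal indicating inhibition.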
# SW480 rerep: induces DNA re-replication in SW480 colon adenocarcinoma cells. SW480 DNA re-replication, Hoechst DNA content imaging, 48 h. Potency, µM (doses to about 46.1 µM), for the others: at the highest dose re-replication activation, most hits filed as activators. 1.8% of 340,000 active. AID 624297; also: potency is read from the fitted curve at half-maximal effect; % of control where 0% means no effect; nearly all actives have a fitted effect of over 55% in size
#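 Hoechst fluorescence of nuclei (405 nm excitation, 500-530 nm emission) measured by plate-scanning imager after 48 hr compound exposure at 37 C; re-replication scored as increased number of nuclei with elevated intensity.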
# Gal4-VP16 FLuc: Gal4-VP16 reporter inhibition counter-screen; Drosophila S2 Gal4-VP16 UAS-luciferase, luminescence, 20 h; Potency, µM (top dose mostly 53.6 µM), inactives show at the highest dose activity, negative = inhibition, most hits filed as inhibitors; 3.5% of 310,000 active; AID 2546;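 also: Gal4-VP16 expression switched on by copper sulfate through the metallothionein promoter; potency is read from the fitted curve at half-maximal effect; % is scaled to controls: 0 for no effect and ±100 for the full control effect; nearly all actives have a fitted effect of over 50% in size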
# MCF10A rerep: induces DNA re-replication in MCF 10a normal breast cells; 2.9% of 350,000 active; MCF 10A DNA re-replication, Hoechst nuclear intensity, 48 h; Potency, µM (series often up to 46.1 µM), for the others: at the top dose activity, positive = re-replication, actives largely listed as activators; AID 624296; also: potency is read from the fitted curve at half-maximal effect; % of control where 0% means no effect; nearly all actives have a fitted effect of over 50% in size
# * marks the source's active call; other numbers are inactive results; ? = inconclusive; . = no result shown; ! = not active in a repeat; [ ] = dose if it differs, or a comment. Unless noted, calls follow the shape of the dose curve; as a rule, active = well fitted curve in the direction sought with a large enough effect; inconclusive = small, poorly fitted or top-dose-only effect, or another doubt; inactive = no such curve, though single readings can be large; an effect the other way counts as inactive or inconclusive.
SMILES,RORgamma inh,IL-1B inflam inh,SW480 rerep,Gal4-VP16 FLuc,MCF10A rerep
CCOC(=O)c1ccc(NC(=O)CC2S/C(=N/N=C/c3c[nH]c4ccccc34)NC2=O)cc1 (stereo unspecified),?,-68*,?,-17%,?
COC(=O)COc1ccccc1/C=C1/NC(=O)NC1=O,-9%,-71*,-1%,-11%,11%
COc1ccc(-c2csc(C(C)(O)c3cccnc3)n2)cc1 (stereo unspecified),.,-65*,.,.,.
Cn1c(CNC(=O)CNS(=O)(=O)c2ccc(Cl)cc2)cc(=O)n(C)c1=O,-7%,14,-4%,2%,-3%
CN(C)CCSc1nc(-c2ccccc2)nc2c1CCCC2,2%,-71*,1%,-4%,0%
COc1ccc(COc2cc(-c3cccc(OC)c3)nc3ccc(NC(=O)C(C)C)cc23)cc1,38%,61,15µM*,-27%,?
O=c1c2ccccc2[nH]c(=S)n1Cc1cccnc1,?,16,-2%,?,-4%
COc1cc2c(c(OC)c1OC)-c1ccc(N(C)CC(OC)OC)c(=O)cc1[C@@H](NC(C)=O)CC2,-16%,74,1.5µM*,0%,0.58µM*
Cc1cc(NC(=O)CSc2nnc3c(C)cc4c(C)ccc(C)c4n23)no1,21%,35,21µM*,-2%,21µM*
O=C(c1cc(COc2cccc3cccnc23)on1)N1CCC[C@H]1CO,.,-64*,.,.,.
COc1cc(/C=C/C(=O)OCc2cn3cc(Cl)ccc3n2)ccc1O,-15%,9,?,6%,10µM*
Cc1ccc(SCc2nc(-c3ccccc3)no2)cc1,33%,-3,-4%,21%,9%
Fc1ccc(N2CCN(c3nc(CN4CCOCC4)nc4scc(-c5ccccc5)c34)CC2)cc1,10µM*,-1,-11%,-20%,?
CC(Nc1ccc(F)cc1)=[N+](C)CCNS(=O)(=O)c1ccc(Cl)cc1,-39%,?,2%,1%,-8%
S=C(NCc1ccco1)Nc1ccc(Cl)cc1Cl,11µM*,13,-11%,?,15%
CN(C)c1ccc(CC(=O)N2CCCC(c3cc(C(=O)Nc4ccc(C(C)(C)C)cc4)no3)C2)cc1 (stereo unspecified),.,-3,.,.,.
COc1cc(CN2CCCC(C(=O)c3ccc(C(C)(C)C)cc3)C2)cc(OC)c1O (stereo unspecified),15%,-79*,?,-3%,26%
O=C1OCC2=C1C(c1ccc(F)cc1)c1cc3c(cc1N2)OCO3 (stereo unspecified),-13%,56,0.16µM*,-6%,?
O=C(NCc1ccccc1)C1C(c2ccccc2)=Nc2ccccc2N1C(=O)c1cccnc1 (stereo unspecified),.,44,.,.,.
OC(c1ccc(F)c(F)c1)c1ncc(-c2cccc(C(F)(F)F)c2)[nH]1 (stereo unspecified),.,-12,.,.,.
Cc1ccc(NC(=S)N(CCN(C)C)C(C)c2ccco2)c(C)c1 (stereo unspecified),-37%,-14,-20%,2%,0%
CCn1c(SC(=O)NC2CCCCC2)nnc1-c1cccs1,7.9µM*,-20,-1%,?,4%
CCc1ccc(-c2cc(-c3n[nH]c(=S)n3CC)c3ccccc3n2)cc1,2µM*,.,.,-23%,.
CC1CN(c2nc3ccccn3c(=O)c2/C=C(\C#N)C(=O)N2CCOCC2)CC(C)O1 (stereo unspecified),24%,11,-23%,-1%,6%
COc1cc(NC(=O)c2sc3ncn(CC(=O)N4CCCCC4C)c(=O)c3c2C)cc(OC)c1OC (stereo unspecified),.,-11,.,.,.
SMILES,RORgamma inh,IL-1B inflam inh,SW480 rerep,Gal4-VP16 FLuc,MCF10A rerep
CCOC(=O)CN1C(=O)S/C(=C\c2ccc(-c3ccc(C(=O)O)c(Cl)c3)o2)C1=O,-24%,?,0.65µM*,9%,23µM*
Cc1ccc(C(=O)NCCc2cccc(Cl)c2)cc1[N+](=O)[O-],?,-56*,1%,7%,18%
COc1ccccc1NC(=O)COC(=O)/C=C/c1ccc(OC)c(OC)c1,.,-5,-5%,.,13%
Cc1cnc(C)c(Nc2nc(C(N)c3ccccc3)cs2)n1 (stereo unspecified),.,0,.,.,.
CC(C)[C@H](CN1CCC[C@H]1CN1C(N)=NC[C@H]1C(C)C)N1C[C@@H](Cc2ccccc2)N(CCCC2CCCC2)C1=N,.,-60*,-4%,.,?
CC(C)CC(=O)N1CCN(S(=O)(=O)c2ccc(Cl)cc2)CC1,15%,0,-9%,-8%,-6%
Nc1c(C(=O)c2ccccc2)sc2snc(SCC(=O)c3ccccc3)c12,11µM*,-2,29%,13µM*,16µM*
CCOC(=O)N1CCN(C(=O)c2ccc3c(c2)NC(=O)/C(=C\c2cccc(C)c2)S3)CC1,-17%,-25,26%,-13%,18µM*
COc1cc2[nH]c(=O)n(Cc3ccccc3Cl)c(=O)c2cc1OC,1%,24,-11%,0%,5%
COc1ccc(CCNC(=O)c2ccc3nc(-c4ccco4)c(-c4ccco4)nc3c2)cc1OC,6%,-53*,?,4%,?
CCC(=O)N1CCN(c2ccc(Cl)cc2NC(=O)c2ccc(N3CCCC3)c([N+](=O)[O-])c2)CC1,5%,-51*,-5%,-7%,5%
CCn1c(=O)c2cc(C(=O)N(C)c3ccccc3F)sc2c2ccccc21,-5%,-72*,-11%,3%,?
O=C(NCCN1Cc2ccccc2C1=O)c1cccs1,30%,-18,1%,-3%,-3%
COc1cccc(C2CC(c3cccs3)=NN2C(=O)c2ccco2)c1O (stereo unspecified),5.6µM*,13,-6%,-3%,3%
CCOc1ccc(N=C2NC(=O)S/C2=C\c2ccc(N(C)C)cc2)cc1,-2%,20,?,-1%,13%
COc1ccc(/C=N/NC(=O)c2ccccc2O)cc1COc1ccccn1,-9%,17,?,6%,9%
CC(C)C1OC(CCc2ccccc2)Cc2[nH][nH]c(=O)c21 (stereo unspecified),.,-7,.,.,.
CC1(c2nnnn2-c2ccc3c(c2)OCCO3)CCC(=O)N1C1CC1 (stereo unspecified),.,28,.,.,.
COc1ccc(CCNC(=O)c2cc(-c3ccco3)on2)cc1OC,8%,?,5.8µM*,-3%[10 µM],-3%
O=C1OC(c2ccccc2)=N/C1=C/c1cccc(OC(=O)c2cccs2)c1,.,-52*,2%,.,2%
O=C(Nc1ccc2c(c1)OCCO2)C(c1ccccc1)n1c(=O)c(-c2cc3ccccc3[nH]2)nc2ccccc21 (stereo unspecified),.,17,.,.,.
O=C(c1cccc(F)c1)N1CCC2(CC1)CCN(c1ccc(-c3ccccc3)cc1)CC2,-20%,.,.,10%,.

# Screening results from PubChem.
